BAZ2B block: BAZ2B (human) inhibition | Potency, µM (top dose mostly 114 µM), for the others: at the top dose activity change, negative = inhibition, hits mostly inhibitors | AID 504333 | AlphaScreen BAZ2B-H3K14Ac peptide displacement | Q9UIF8 | 360,000 tested, 4.4% active; also: % is scaled to controls: 0 for no effect and ±100 for the full control effect; nearly all actives have a fitted effect of over 60% in size
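In this displacement format the biotinylated H3(5-23) peptide acetylated at Lys14 serves as ligand at 50 nM, with BAZ2B at 50 nM in PBS pH 7.4 containing 0.01% Tween-20. Donor and acceptor beads are 10 ug/mL final.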
Sfp PPTase inh: blocks B. subtilis Sfp PPTase activity; AID 1490; Biochemical Sfp PPTase activity, qHTS; Q9F4F7; 310,000 tested, 3.5% active; Potency, µM, without a hit: largest response in the series, negative = inhibition, usual class: inhibitors;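 also: the enzyme is Sfp with the accession as filed and its product quenches rhodamine fluorescence; 0% = enzyme reaction without inhibitor and -100% = no enzyme wells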
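Reaction rates are the 30-min fluorescence difference (ex 525, em 598 nm) in wells containing 15 nM Sfp, 5 uM rhodamine-CoA and 12.5 uM BHQ-2-YbbR at pH 7.6 with 10 mM MgCl2.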
G9a block: inhibitors of human histone lysine methyltransferase G9a; G9a H3K9 monomethylation, AlphaScreen, 2 h; 350,000 tested, 8.8% active; AID 504332; Potency, µM (titrated, usually from 102 µM), for inactives: top-dose activity, negative = inhibition, most hits filed as inhibitors; Q96KQ7; also: % is scaled to controls: 0 for no effect and ±100 for the full control effect; nearly all actives have a fitted effect of over 75% in size
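Chemiluminescent proximity detection of H3K9 monomethylation, read after 10 min bead incubation in the dark. Reaction: 20 nM G9a, 500 nM biotin-H3K9 peptide, 20 uM SAM cofactor, 2 h, room temperature, following 15 min enzyme-compound preincubation.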
HP1b chromo inh: HP1-beta chromodomain-methylated histone interaction inhibition; AlphaScreen HP1-beta / biotin-H3K9me3 peptide binding; Potency, µM (titrated, usually from 114 µM), for inactives: at the highest dose activity change, negative = inhibition, usual class: inhibitors; 390,000 tested, 0.56% active; AID 540317; also: nearly all actives have a fitted effect of over 70% in size
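AlphaScreen: HP1-beta (50 nM) preformed 30 min with biotin-H3(1-18)K9me3 peptide (50 nM) in PBS pH 7.4, 0.01% Tween-20. Compound added for 30 min at RT, then streptavidin donor/nickel chelate acceptor beads (10 ug/mL) for 30 min.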
JMJD2A Tudor inh: inhibitors of human JMJD2A Tudor domain; AID 504339; Potency, µM (top dose mostly 114 µM), for inactives: at the top dose activity change, negative = inhibition, usual class: inhibitors; AlphaScreen JMJD2A-Tudor / H3K4me3 peptide binding; 390,000 tested, 4.4% active; O75164; also: % is scaled to controls: 0 for no effect and ±100 for the full control effect; nearly all actives have a fitted effect of over 50% in size
L3MBTL1 block: inhibitors of human L3MBTL1; Q9Y468; AlphaScreen L3MBTL1–H3K9me1 peptide binding; Potency, µM (top dose mostly 57.1 µM), for the others: top-dose activity, negative = inhibition, most hits filed as inhibitors; 230,000 tested, 0.66% active; AID 485360; also: % is scaled to controls: 0 for no effect and ±100 for the full control effect; nearly all actives have a fitted effect of over 60% in size
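L3MBTL1 50 nM + b-AHA-H3(1-15)K9me1 75 nM, 30 min RT; compound added, 30 min RT; streptavidin donor/Ni-chelate acceptor beads 10 ug/mL each final, 30 min RT dark; AlphaScreen read.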
* marks the source's active call; other numbers are inactive results; ? = inconclusive; / = no result given; [ ] = dose if it differs, or a comment. Compounds with a hit are over-represented: about 12% of the library has one in this group of screens. Calls follow the shape of the dose curve; as a rule, active = well fitted curve in the direction sought with a large enough effect; inconclusive = small, poorly fitted or top-dose-only effect, or another doubt; inactive = no such curve, though single readings can be large; an effect the other way counts as inactive or inconclusive. Potency is read from the fitted curve at half-maximal effect.

SMILES	BAZ2B block	Sfp PPTase inh	G9a block	HP1b chromo inh	JMJD2A Tudor inh	L3MBTL1 block
COc1ccc(CCNC(=O)c2cc(-c3ccco3)nc3ccccc23)cc1	/	/	/	?	45µM*	/
COc1cccc([C@@H]2Oc3ccc(OC)cc3C(=O)[C@H]2OC(=O)NCc2ccco2)c1	/	-2%	/	/	/	/
Clc1cc(Br)ccc1OCCCn1ccnc1	50µM*	-13%	?	?	22µM*	-6%
O=C(CSc1nc2[nH]ncc2c(=O)[nH]1)Nc1ccccc1	4%	7%	4%	5%	-5%	/
Cc1ccc(C)c(NC(=O)CN(C)C(=O)c2ccc(-c3ccc(Cl)cc3)o2)c1	5%	/	-8%[2.33 µM]	21%	-29%	-5%
CCc1nnc(NC(=O)C2Cc3ccccc3CN2S(=O)(=O)c2cccs2)s1 (stereo not drawn)	-1%	-19%	14µM*	30%	-34%	-15%
CCCCCn1c(N)c(-c2nc3ccccc3o2)c2c([N+](=O)[O-])nn(C)c(=O)c21	?	3%	-34%[59 µM]	21%	45µM*	-18%
COc1ccc(NC(=O)COC(=O)c2ccc(-n3cnnn3)cc2)cc1Cl	3%	/	40µM*	19%	-11%	6%
COc1cc(/C=N/NC(=O)c2cccc(NC(=O)c3ccccc3C)c2)ccc1O	0%	8%	14%	-5%	?	/
Cc1sc2nc(CSc3ncn[nH]3)[nH]c(=O)c2c1C	/	7%	9%	14%	-5%	-1%
Cc1ccc(NC(=O)n2ncc3c(C)cccc32)c(C)c1	-9%	10%	-21%	15%	4%	/
CC(=O)Nc1ccc(S(=O)(=O)NCCC(=O)OCC(=O)N2CCN(C(=O)c3ccco3)CC2)cc1	50µM*	13%	/	7%	-29%	/
O=C(CN(Cc1ccccc1)C1=NCCS1)c1ccccc1	10%	1%	50µM*	28%	-14%	2%
O=C1c2ccc([N+](=O)[O-])cc2NC(c2ccco2)N1/N=C/c1ccco1 (stereo not drawn)	?	?	?	0%	?	/
N[C@@H](Cn1cc(I)c(=O)n(Cc2ccc(C(=O)O)cc2)c1=O)C(=O)O	/	-15%	/	/	/	/
CCOC(=O)c1c(-c2ccccc2)csc1NC(=O)/C(C#N)=C/c1ccc(O)c(OC)c1	?	?	40µM*	?	-32%	?
CN(C)c1ccc(S(=O)(=O)NCC(=O)NCCC2=CCCCC2)cc1[N+](=O)[O-]	-8%	/	25%[59 µM]	0%	-26%	-5%
CN(C)/C=C/C(=O)c1ccc(Br)cc1	-11%	3%	-8%[59 µM]	20%	-20%	5%
COc1ccccc1NC(=O)C(=O)NCC(c1ccco1)N1CCc2ccccc21 (stereo not drawn)	-11%	/	?	-7%	-34%	-2%
CCC(=O)Nc1cc(NC(=O)CSc2ncc(-c3ccc(F)cc3)n2Cc2ccco2)ccc1C	/	?	?	-12%	?	-10%
CCc1cccc(NS(=O)(=O)c2ccc3c(c2)N(C)CCO3)c1	?	3%	?	-9%	32µM*	/
O=C(/C=C/c1ccc(F)cc1)NCCc1ccc2c(c1)OCCO2	5%	1%	89µM*	36%	-3%	-1%
CCN(CC)S(=O)(=O)c1cccc(C(=O)N/N=C/c2ccccn2)c1	56µM*	?	?	11%	?	-5%
CCc1cc(C(c2ccncc2)N2CCN(C)CC2)c(NC(=O)c2ccccc2)s1 (stereo not drawn)	?	-17%	40µM*	16%	-35%	-8%
CC1=Nc2ccccc2/C1=C/c1c(N)n2c(S(=O)(=O)CC(C)C)nsc2nc1=O	/	-7%	?	-1%	?	/
SMILES	BAZ2B block	Sfp PPTase inh	G9a block	HP1b chromo inh	JMJD2A Tudor inh	L3MBTL1 block
CC(C)(C)c1ccc(N2C[C@@H](COc3ccc(C(=O)O)cc3)CC2=O)cc1	/	23%	/	/	/	/
O=C(c1ccc(Cl)c(Cl)c1)N1CCC(=O)N(C(COCc2ccccc2)Cc2ccccc2)CC1 (stereo not drawn)	-10%	-3%	-23%	20%	-33%	6%
O=C(O)C(Cc1ccccc1)N1C(=O)/C(=C/c2cccc3ccccc23)SC1=S (stereo not drawn)	56µM*	-19%	?	/	/	-3%
COc1ccc(NC(=O)Nc2nnc(N(C)C3CCCCC3)s2)c(OC)c1	1%	/	-34%[59 µM]	47%	-5%	/
COc1ccc2c(c1)C(=O)[C@H](OC(=O)NCc1ccc3c(c1)OCO3)[C@@H](c1ccc(OC)c(Br)c1)O2	/	5%	/	/	/	/
CN(/N=C/c1cc([N+](=O)[O-])ccc1O)c1ccccc1	-7%	-4%	15%[59 µM]	32%	-11%	6%
COc1ccc(/C=C(\C#N)C(=O)Nc2cccc3ncccc23)cc1OC	-28%	-3%	?	12%	-4%	/
COc1ccc2c(c1)sc(N)[n+]2Cc1cc(C)cc2cccnc12	-10%	-3%	50µM*	2%	-20%	0%
O=c1nc2s/c(=C\c3ccco3)c(=O)n2nc1Cc1ccc(F)cc1	22µM*	45µM*	?	?	56µM*	/
COCCN1C(=O)C(O)=C(C(=O)c2cccs2)C1c1ccccc1 (stereo not drawn)	-21%	4%	18µM*	28%	-7%	4%
Oc1cccc(/C=N/N2CCN(c3ccccn3)CC2)c1	-27%	5%	/	17%	-17%	-5%
COc1cc(/C=C2/C(=O)NN(c3ccc(Cl)cc3)C2=O)cc(Br)c1O	45µM*	-20%	/	?	40µM*	-24%
CC(C)CC(=O)Nc1ccc(S(=O)(=O)NCc2ccco2)cc1	-38%	8%	18µM*	23%	-24%	/
Cc1nc2cnc(N3CCN(C)CC3)nc2n(C2CC2)c1=O	/	12%	8%[0.501 µM]	/	/	/
CC(=O)/C(=N\Nc1ccccc1Cl)Sc1nnc(-c2ccccc2)n1-c1ccccc1	-33%	-21%	8.9µM*	51%	-29%	-14%
O=C(CSc1ccccc1)OCC(=O)N1CCN(C(=O)c2ccco2)CC1	12%	/	22%[12.7 µM]	31%	-14%	3%
COC(=O)Nc1ccc(Cl)c(Cl)c1	/	11%	/	/	/	/
NC(=O)CCN1CCN(C(=O)c2ccc3nc(Cc4cccc(Cl)c4)oc3c2)CC1	-6%	14%	17%	19%	-9%	/
